Laboratory results as given in paper PMC9911399, “Two distinct binding modes provide the RNA-binding protein RbFox with extraordinary sequence specificity”.
Residue numbers refer to the chain shown, from its start. The full ranking holds about 16,000 sequences; the median of “ka relative to ugcaugu” is about 0.096, and the highest 2% start at about 0.35. Many of the other results were omitted from the sample, so the highest values are more common in it than they were.

T1: RBFOX1 RRM RbFoxmut (Fox-RRM*) (Homo sapiens, UniProt Q9NWB1 109-208, R118D;E147R;N151S;E152T)
T1 sequence: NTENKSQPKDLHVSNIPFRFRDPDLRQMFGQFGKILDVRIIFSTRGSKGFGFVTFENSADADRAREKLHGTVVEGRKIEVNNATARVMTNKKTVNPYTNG

B1: UGCUAAU (DNA:RNA)
RNA: GGGAGACCGGAAUUCAGAUUGUCCUGCUAAUUUAAAUCCCGUCGUAGCCACCA
DNA 1: CAATCTGAATTCCGGTCTCCC
DNA 2: TGGTGGCTACGACGGGATT
B2: AGCGUUA (DNA:RNA)
RNA: B1 RNA with U25A, U28G, A29U, A30U, U31A
DNA 1: CAATCTGAATTCCGGTCTCCC
DNA 2: TGGTGGCTACGACGGGATT
B3: GUGCUCG (DNA:RNA)
RNA: GGGAGACCGGAAUUCAGAUUGUCCGUGCUCGUUAAAUCCCGUCGUAGCCACCA
DNA 1: CAATCTGAATTCCGGTCTCCC
DNA 2: TGGTGGCTACGACGGGATT
B4: CUUACCA (DNA:RNA)
RNA: B3 RNA with G25C, G27U, C28A, U29C, G31A
DNA 1: CAATCTGAATTCCGGTCTCCC
DNA 2: TGGTGGCTACGACGGGATT
B5: GAGUGUA (DNA:RNA)
RNA: B3 RNA with U26A, C28U, U29G, C30U, G31A
DNA 1: CAATCTGAATTCCGGTCTCCC
DNA 2: TGGTGGCTACGACGGGATT
B6: CAGCCAU (DNA:RNA)
RNA: B3 RNA with G25C, U26A, U29C, C30A, G31U
DNA 1: CAATCTGAATTCCGGTCTCCC
DNA 2: TGGTGGCTACGACGGGATT
B7: UGUCCCG (DNA:RNA)
RNA: B3 RNA with G25U, U26G, G27U, U29C
DNA 1: CAATCTGAATTCCGGTCTCCC
DNA 2: TGGTGGCTACGACGGGATT
B8: UGUAUUG (DNA:RNA)
RNA: B3 RNA with G25U, U26G, G27U, C28A, C30U
DNA 1: CAATCTGAATTCCGGTCTCCC
DNA 2: TGGTGGCTACGACGGGATT
B9: UGUAUUA (DNA:RNA)
RNA: B1 RNA with C27U, U28A, A29U, A30U, U31A
DNA 1: CAATCTGAATTCCGGTCTCCC
DNA 2: TGGTGGCTACGACGGGATT
B10: UGUAUCC (DNA:RNA)
RNA: B3 RNA with G25U, U26G, G27U, C28A, G31C
DNA 1: CAATCTGAATTCCGGTCTCCC
DNA 2: TGGTGGCTACGACGGGATT
B11: UGUUGUA (DNA:RNA)
RNA: B1 RNA with C27U, A29G, A30U, U31A
DNA 1: CAATCTGAATTCCGGTCTCCC
DNA 2: TGGTGGCTACGACGGGATT
B12: UGUAUCG (DNA:RNA)
RNA: B3 RNA with G25U, U26G, G27U, C28A
DNA 1: CAATCTGAATTCCGGTCTCCC
DNA 2: TGGTGGCTACGACGGGATT
B13: GCUAGGC (DNA:RNA)
RNA: B3 RNA with U26C, G27U, C28A, U29G, C30G, G31C
DNA 1: CAATCTGAATTCCGGTCTCCC
DNA 2: TGGTGGCTACGACGGGATT
B14: UGCACAU (DNA:RNA)
RNA: B1 RNA with U28A, A29C
DNA 1: CAATCTGAATTCCGGTCTCCC
DNA 2: TGGTGGCTACGACGGGATT
B15: GACAGGU (DNA:RNA)
RNA: B1 RNA with U25G, G26A, U28A, A29G, A30G
DNA 1: CAATCTGAATTCCGGTCTCCC
DNA 2: TGGTGGCTACGACGGGATT
B16: AGUUAAU (DNA:RNA)
RNA: B1 RNA with U25A, C27U
DNA 1: CAATCTGAATTCCGGTCTCCC
DNA 2: TGGTGGCTACGACGGGATT
B17: UUGUGUC (DNA:RNA)
RNA: B3 RNA with G25U, C28U, U29G, C30U, G31C
DNA 1: CAATCTGAATTCCGGTCTCCC
DNA 2: TGGTGGCTACGACGGGATT
B18: GUGUGUC (DNA:RNA)
RNA: B3 RNA with C28U, U29G, C30U, G31C
DNA 1: CAATCTGAATTCCGGTCTCCC
DNA 2: TGGTGGCTACGACGGGATT
B19: CCUUGUC (DNA:RNA)
RNA: B1 RNA with U25C, G26C, C27U, A29G, A30U, U31C
DNA 1: CAATCTGAATTCCGGTCTCCC
DNA 2: TGGTGGCTACGACGGGATT
B20: UUGUCCC (DNA:RNA)
RNA: B3 RNA with G25U, C28U, U29C, G31C
DNA 1: CAATCTGAATTCCGGTCTCCC
DNA 2: TGGTGGCTACGACGGGATT
B21: UUGGGAA (DNA:RNA)
RNA: B3 RNA with G25U, C28G, U29G, C30A, G31A
DNA 1: CAATCTGAATTCCGGTCTCCC
DNA 2: TGGTGGCTACGACGGGATT
B22: UCGUGUC (DNA:RNA)
RNA: B1 RNA with G26C, C27G, A29G, A30U, U31C
DNA 1: CAATCTGAATTCCGGTCTCCC
DNA 2: TGGTGGCTACGACGGGATT
B23: UUGGGGG (DNA:RNA)
RNA: B3 RNA with G25U, C28G, U29G, C30G
DNA 1: CAATCTGAATTCCGGTCTCCC
DNA 2: TGGTGGCTACGACGGGATT
B24: CUUGUCC (DNA:RNA)
RNA: B3 RNA with G25C, G27U, C28G, G31C
DNA 1: CAATCTGAATTCCGGTCTCCC
DNA 2: TGGTGGCTACGACGGGATT
B25: UUGGGUG (DNA:RNA)
RNA: B3 RNA with G25U, C28G, U29G, C30U
DNA 1: CAATCTGAATTCCGGTCTCCC
DNA 2: TGGTGGCTACGACGGGATT
B26: UCGCGUG (DNA:RNA)
RNA: B3 RNA with G25U, U26C, U29G, C30U
DNA 1: CAATCTGAATTCCGGTCTCCC
DNA 2: TGGTGGCTACGACGGGATT
B27: UUGUGUG (DNA:RNA)
RNA: B3 RNA with G25U, C28U, U29G, C30U
DNA 1: CAATCTGAATTCCGGTCTCCC
DNA 2: TGGTGGCTACGACGGGATT
B28: UCGCGUC (DNA:RNA)
RNA: B3 RNA with G25U, U26C, U29G, C30U, G31C
DNA 1: CAATCTGAATTCCGGTCTCCC
DNA 2: TGGTGGCTACGACGGGATT

Biological target: T1, RBFOX1 RRM RbFoxmut (Fox-RRM*)
Assay: EMSA; HiTS-Eq, 1 nM pool, 10 min; buffer printed only for the single-RNA assays: 10 mM Tris pH 7.5, 150 mM NaCl, 3.4 mM EDTA, 0.001% NP-40, 30 C
Conditions: tags: His6 N-terminal (pET28a); label: 5' 32P
In short: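 Purified RbFox RRM, wild type or mutant, was incubated for 10 min in 50 µL with 1 nM of a 5′-radiolabelled RNA pool carrying 7 randomized nucleotides, whose flanks were annealed to DNA oligonucleotides, over a series of increasing protein concentrations. Unbound RNA was resolved on 8% native PAGE, cut out, reverse-transcribed, barcoded by PCR and sequenced on an Illumina HiSeq 2500. Relative association constants were derived from changes in read counts for each RNA species versus the control reaction and normalised to the cognate motif.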

| Binder | binding signal |
| --- | --- |
| B1 | 0.0977 KA relative to UGCAUGU |
| B2 | 0.113 KA relative to UGCAUGU |
| B3 | 0.226 KA relative to UGCAUGU |
| B4 | 0.0834 KA relative to UGCAUGU |
| B5 | 0.258 KA relative to UGCAUGU |
| B6 | 0.0919 KA relative to UGCAUGU |
| B7 | 0.096 KA relative to UGCAUGU |
| B8 | 0.691 KA relative to UGCAUGU |
| B9 | 0.175 KA relative to UGCAUGU |
| B10 | 0.15 KA relative to UGCAUGU |
| B11 | 0.307 KA relative to UGCAUGU |
| B12 | 0.648 KA relative to UGCAUGU |
| B13 | 0.0891 KA relative to UGCAUGU |
| B14 | 0.0893 KA relative to UGCAUGU |
| B15 | 0.0716 KA relative to UGCAUGU |
| B16 | 0.0918 KA relative to UGCAUGU |
| B17 | 0.357 KA relative to UGCAUGU |
| B18 | 0.329 KA relative to UGCAUGU |
| B19 | 0.226 KA relative to UGCAUGU |
| B20 | 0.0731 KA relative to UGCAUGU |
| B21 | 0.14 KA relative to UGCAUGU |
| B22 | 0.359 KA relative to UGCAUGU |
| B23 | 0.0724 KA relative to UGCAUGU |
| B24 | 0.107 KA relative to UGCAUGU |
| B25 | 0.373 KA relative to UGCAUGU |
| B26 | 0.153 KA relative to UGCAUGU |
| B27 | 0.491 KA relative to UGCAUGU |
| B28 | 0.145 KA relative to UGCAUGU |
